# Experimental data published in PubChem BioAssay.
# The source made the active and inactive calls.
# What was measured:
# Albumin (Bos taurus) = Albumin (Bos taurus) (UniProt P02769); test: compounds binding labelled BSA control protein – biochemical, small-molecule microarray, Alexa647 label, 635/667 nm fluorescence, artefact control for SMM control protein annotation, profiling panel (AID 1118); conditions: BSA-A647 binding, fluorescence 635 nm, higher = more signal;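 also: score merges 667 nm emission intensity and signal-to-noise per printed compound spot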
# [1] = probe aXIP binding to arrayed compounds – biochemical, NeuroSMM set, 635/667 nm fluorescence, primary screen (AID 1119); conditions: small-molecule microarray, higher = more signal, called active from +8 up or from −8 down;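 also: probe is the protein aXip251-270 applied at 1 µg/mL to compound-printed slides; binding of probe to printed compounds measured as 667 nm fluorescence plus signal to noise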
# [2] = probe aNOTCH3 binding on compound microarray – biochemical, small-molecule microarray, 635/667 nm fluorescence, primary screen (AID 1120); conditions: higher = more signal;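 also: probe is a biotin-tagged antibody raised against NOTCH3 rather than NOTCH3 protein; score merges spot fluorescence near 667 nm with spot signal to noise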
# [3] = probe aNOTCH2 binding on compound microarray – biochemical, small-molecule microarray, 635/667 nm fluorescence, primary screen (AID 1121); conditions: higher = more signal;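 also: score merges feature fluorescence read at 667 nm with its signal to noise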
# [4] = target: Carbonic anhydrase 2 (Homo sapiens) (UniProt P00918); test: compounds binding carbonic anhydrase 2 – biochemical, small-molecule microarray, Alexa647-labelled CAII, profiling panel (AID 1122); conditions: CAII-A647 binding fluorescence, higher = more signal
# [5] = COS7 lysate on small-molecule microarray, probe aHis, 635 nm (AID 1123); conditions: COS7 cell lysate, fluorescence, higher = more signal;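 also: z-score combines 667nm fluorescence intensity with signal-to-noise per printed compound spot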
# [6] = probe aLAP1 signal on lysate-treated microarray – cell lysate, small-molecule microarray, COS7 lysate, primary screen (AID 1124); conditions: probe aLAP1, fluorescence, higher = more signal;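 also: lysate comes from COS7 cells expressing LAP1 and is applied at 0.3 µg/mL; score merges spot fluorescence near 667 nm with signal-to-noise over triplicate slides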
# Sam68 (KHDRBS1) = test: compounds binding KHDRBS1 protein – biochemical, small-molecule microarray, 635 nm fluorescence, primary screen (AID 1125); conditions: higher = more signal;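 also: score merges 667 nm channel intensity with signal to noise over triplicate slides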
# [7] = test system: Chordin-like protein 2 (CHRDL2); test: compounds binding chordin-like 2 – biochemical, small-molecule microarray, 635 nm fluorescence, primary screen (AID 1126); conditions: fluorescence 635 nm, higher = more signal;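 also: printed compound slides probed with Chrdl2 protein at 4 µg/mL for 1 h at 4 C; score merges 667 nm emission intensity with signal to noise over three replicate slides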
# [8] = target: Concanavalin-A (Canavalia ensiformis) (UniProt P02866); test: compounds binding concanavalin A lectin – biochemical, small-molecule microarray, Alexa647 label, 635 nm, artefact control for SMM control protein annotation, primary screen (AID 1127); conditions: ConA-A647 binding fluorescence, higher = more signal;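 also: z combines 667 nm emission intensity with signal-to-noise across three replicate slides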
# Concanavalin-A (Canavalia ensiformis), sequence (P02866 whole entry, looked up): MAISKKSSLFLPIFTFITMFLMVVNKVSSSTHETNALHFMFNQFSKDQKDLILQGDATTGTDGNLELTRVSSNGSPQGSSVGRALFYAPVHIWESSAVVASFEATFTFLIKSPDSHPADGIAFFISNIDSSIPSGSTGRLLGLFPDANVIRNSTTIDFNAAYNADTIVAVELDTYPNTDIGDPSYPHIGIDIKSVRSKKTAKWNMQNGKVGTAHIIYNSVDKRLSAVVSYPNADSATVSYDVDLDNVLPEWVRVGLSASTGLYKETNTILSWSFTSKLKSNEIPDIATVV
# Albumin (Bos taurus), sequence (P02769 whole entry, looked up): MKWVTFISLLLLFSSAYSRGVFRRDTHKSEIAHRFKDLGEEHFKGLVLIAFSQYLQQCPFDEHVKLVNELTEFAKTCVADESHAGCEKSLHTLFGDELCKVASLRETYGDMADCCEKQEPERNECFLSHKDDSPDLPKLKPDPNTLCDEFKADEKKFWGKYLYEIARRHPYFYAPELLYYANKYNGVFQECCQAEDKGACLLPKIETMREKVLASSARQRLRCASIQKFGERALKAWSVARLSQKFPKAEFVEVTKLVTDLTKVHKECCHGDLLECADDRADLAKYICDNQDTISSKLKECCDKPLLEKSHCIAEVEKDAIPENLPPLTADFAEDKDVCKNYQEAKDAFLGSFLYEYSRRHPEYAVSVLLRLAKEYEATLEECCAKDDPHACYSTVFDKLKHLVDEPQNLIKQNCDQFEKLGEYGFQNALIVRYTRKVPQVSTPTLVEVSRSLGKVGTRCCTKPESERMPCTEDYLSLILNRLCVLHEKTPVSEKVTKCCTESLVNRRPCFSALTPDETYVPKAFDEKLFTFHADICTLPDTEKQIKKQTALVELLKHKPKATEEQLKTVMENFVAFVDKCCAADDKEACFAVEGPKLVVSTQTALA
SMILES,composite z-score (Albumin (Bos taurus)),composite Z-score [1],composite z-score [2],composite z-score [3],composite z-score [4],composite z-score [5],composite z-score [6],composite z-score (Sam68 (KHDRBS1)),composite z-score [7],composite z-score [8]
CCCC[C@H]1OB(O)C[C@H]2C1=C(C)C[C@H]1C(=O)N(C)C(=O)[C@H]12,0.748,0.506 (inactive),0.16,-0.117,0.328,0.326,0.308,1.08,0.311,0.321
COC(=O)[C@@H]1CCCN1C(=O)[C@@H](C)CO,0.448,-0.505 (inactive),0.0042,-0.16,0.192,0.84,-0.436,0.95,0.584,0.873
O=C(NN=C1C[C@@H](O)[C@@H](O)[C@@H]2[C@@H]3C(=O)N(c4cccc(Oc5ccccc5)c4)C(=O)[C@@H]3CC[C@@H]12)OCc1ccccc1,0.564,0.187 (inactive),0.0425,-0.0995,-0.249,0.36,-0.0773,0.24,0.162,0.277
C#C[C@@H](CC)O[Si](C#Cc1ccc(Oc2ccccc2)cc1)(C(C)C)C(C)C,-0.109,0.317 (inactive),0.122,-0.11,0.535,0.476,0.339,1.3,0.234,0.218
CC(CCN1CCCCc2nc(C)c(C)cc21)=NOC(C)CN1CCCc2nc(C)c(C)cc21 (stereo not given),0.493,1.69 (inactive),0.721,0.153,0.533,1.79,0.257,1.29,1.2,1.14
CC(=O)OC[C@H]1O[C@H](CC=NOC[C@@H](C)[C@H](OCc2ccccc2)C(C)C)C=C[C@@H]1OC(C)=O,-0.428,0.156 (inactive),-0.0773,-0.11,-0.253,0.043,-0.223,0.377,0.186,-0.182
O=C1CCCC=C1C(O)CCOCc1ccccc1 (stereo not given),-0.492,-0.32 (inactive),-0.0072,-0.108,-0.0262,-0.202,-0.195,-0.887,0.309,-0.299
CCOC(=O)[C@H](Cc1ccccc1)NC(=O)CCC1CC(OC(=O)NCc2ccc3c(c2)OCO3)CC2(CCCC(COC(=O)NCc3ccccc3)O2)O1 (stereo not given in full),0.3,0.255 (inactive),0.0437,-0.0728,0.373,0.248,0.0766,1.06,0.261,0.915
CC(C)c1ccc(NN2C(C(O)c3ccc4c(c3)OCO4)C=CC3C(=O)N(c4ccccc4)C(=O)C32)cc1 (stereo not given),1,0.491 (inactive),0.166,-0.0267,0.564,2.6,0.738,1.29,-0.0586,1.18
CCCCCN1CC=CC23O[C@@H]4C=CCOC(=O)[C@@H]4[C@H]2C(=O)N(C(CO)C(C)C)[C@@H]3C1=O (stereo not given in full),0.13,0.252 (inactive),-0.0328,-0.13,0.286,-0.59,1.06,-0.827,-0.326,0.203
NCCCCCNC(=O)[C@@H]1C[C@@H]2C(=O)N3CCC[C@H]3C(=O)N2[C@@H]1c1cccc(OCCO)c1,0.533,1.34 (inactive),0.453,0.294,0.659,1.68,1.09,1.19,1.14,1
O=C1[C@H]2[C@H]3[C@H](O)[C@H](O)CC(=NO[C@@H]4O[C@H](CO)[C@@H](O)[C@H](O)[C@H]4O)[C@H]3CC[C@H]2C(=O)N1Cc1ccc2c(c1)OCO2,0.861,-0.161 (inactive),-0.0984,-0.106,0.173,1.42,0.0185,0.89,-0.575,0.619
COC(=O)[C@H](C)NC(=O)CCC1CC(OC(=O)NCCc2ccc(F)cc2)CC2(CCCC(COC(=O)NCC(c3ccccc3)c3ccccc3)O2)O1 (stereo not given in full),0.675,0.269 (inactive),-0.0932,-0.1,0.343,1.44,0.031,1.22,0.17,0.714
